# Cruzain noTriton – cruzain (T. cruzi) inhibition without detergent | purified cruzain, Z-FR-AMC fluorescence, no detergent | Potency, µM, inactives show max response, negative = inhibition, most hits filed as inhibitors | 2.3% of 200,000 active;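 also: plate controls were enzyme without inhibitor for no effect and buffer without enzyme for full effect; nearly all actives have a fitted effect of over 40% in size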
# Target sequence (P25779 123-467 limits assumed): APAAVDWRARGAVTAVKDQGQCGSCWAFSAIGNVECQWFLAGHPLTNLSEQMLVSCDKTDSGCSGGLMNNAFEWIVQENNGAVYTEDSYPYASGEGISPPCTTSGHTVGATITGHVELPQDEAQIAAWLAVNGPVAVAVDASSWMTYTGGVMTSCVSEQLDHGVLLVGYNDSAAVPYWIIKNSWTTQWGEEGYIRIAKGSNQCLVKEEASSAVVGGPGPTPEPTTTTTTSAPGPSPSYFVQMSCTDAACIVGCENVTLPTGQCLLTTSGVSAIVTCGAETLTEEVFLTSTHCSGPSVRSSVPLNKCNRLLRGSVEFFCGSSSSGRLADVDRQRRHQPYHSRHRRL
#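 Purified cruzain at 1.5 nM, pre-incubated 15 min with compound at room temperature in 100 mM sodium acetate pH 5.5, 5 mM DTT, 0.00005% Triton X-100. Reaction started with 2 uM Z-FR-AMC; AMC fluorescence increase over 60 s gives rate.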
# Cruzain Triton – cruzain (T. cruzi) inhibition with detergent. Potency, µM, for inactives: max response, negative = inhibition, usual class: inhibitors. AID 1478. 0.43% of 200,000 active. purified cruzain, Z-FR-AMC fluorescence, 0.01% Triton;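 also: plate controls were neutral wells for no effect and buffer without enzyme for full effect; nearly all actives have a fitted effect of over 40% in size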
#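 Detergent-containing arm of a paired screen for aggregation-based inhibition: 0.01% Triton X-100 present. Cruzain at 1.5 nM cleaved 2 uM Z-FR-AMC at pH 5.5 with 5 mM DTT; AMC fluorescence gain over 60 s measured activity.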
# Papain counter – blocks papain protease activity, flagging nonselective cruzain hits. shares compounds with Cruzain Triton. purified papain, Z-FR-AMC fluorescence cleavage. Potency, µM, for inactives: max response, negative = inhibition, most hits filed as inhibitors. 41% of 410 active;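 also: 0% = no-compound wells and -100% = no-enzyme wells; nearly all actives have a fitted effect of over 35% in size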
# Target sequence (P00784 whole entry, looked up): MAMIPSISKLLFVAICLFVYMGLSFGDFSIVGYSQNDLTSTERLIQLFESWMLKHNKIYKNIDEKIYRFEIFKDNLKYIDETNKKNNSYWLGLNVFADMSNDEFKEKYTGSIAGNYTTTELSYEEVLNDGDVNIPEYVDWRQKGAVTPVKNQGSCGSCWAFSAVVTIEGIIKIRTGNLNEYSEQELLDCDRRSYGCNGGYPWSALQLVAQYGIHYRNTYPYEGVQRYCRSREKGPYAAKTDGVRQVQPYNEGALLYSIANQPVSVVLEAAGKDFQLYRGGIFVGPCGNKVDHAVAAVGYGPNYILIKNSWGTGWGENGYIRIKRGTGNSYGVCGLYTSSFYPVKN
# An asterisk follows results filed as active; ? = inconclusive; / = no result shown. In the library only some 2.4% were active in any assay of this set; here they are far more common. Calls follow the shape of the dose curve; as a rule, active = well fitted curve in the direction sought with a large enough effect; inconclusive = small, poorly fitted or top-dose-only effect, or another doubt; inactive = no such curve, though single readings can be large; an effect the other way counts as inactive or inconclusive. Potency is read from the fitted curve at half-maximal effect.
SMILES,Cruzain noTriton,Cruzain Triton,Papain counter
CC1=NN(C(=O)c2ccncc2)C(=O)[C@@H]1N=Nc1ccc2ccccc2c1,-5%,-3%,/
COc1ccc(-c2nn(-c3ccccc3)cc2/C=C2/SC(=S)N(Cc3ccco3)C2=O)c(C)c1,3.2µM*,0%,/
O=C(Nc1cc2ccc(O)cc2oc1=O)c1ccccc1,-22%,-1%,/
COc1ccccc1Nc1nc(-c2sc(NC(=O)c3ccccc3)nc2C)cs1,?,3%,/
COC(=O)c1ccccc1NC(=O)N1CCC(N2CCN(Cc3ccc(F)cc3)C(=O)C2=O)CC1,6%,0%,/
COc1ccc(OC)c(-n2c3c(cc(-c4nc(-c5ccc(Cl)cc5)cs4)c2=O)C(=O)CC(C)(C)C3)c1,14%,-1%,/
Cc1ccc(NC(=O)Cc2coc3c(C)c(C)ccc23)c(C)c1,-21%,-4%,/
Cc1cc(C)c(-c2cc(NC(=O)CSc3nncn3C)n(-c3ccccc3)n2)cc1C,?,-3%,/
CC(=O)Nc1cccc(Oc2ncnc3scc(-c4ccc(C(C)C)cc4)c23)c1,?,-10%,/
N/C(=N/O)c1nc(N2CCCC2)nc(N(c2ccccc2)c2ccccc2)n1,-2%,-12%,/
CCCCOP(=O)(OCCCC)C(Nc1ccccc1)c1ccc2c(c1)OCO2 (stereo not drawn),6%,-12%,/
COc1ccc2cc3cc(C(=O)NCCCN4CCOCC4)oc3nc2c1,?,32µM*,16µM*
Cn1c(SCC(=O)Nc2ccccc2)nc(O)cc1=O,-11%,-4%,/
COC(=O)C/C=C/[C@@H](C)[C@H](NC(=O)OCC(Cl)(Cl)Cl)c1cccc(OC)c1,6%,0%,/
Cc1ccc(NC(=O)/C=C\C(=O)NCC(=O)O)cc1C,1%,1%,/
CCCCOC(=O)c1ccc(NC(=O)/C=C/c2cccs2)cc1,2%,-7%,/
O=C(Cc1nn[nH]n1)NCc1ccccc1Cl,5%,1%,/
CCSc1nnc(NC(=O)/C=C/c2ccc3c(c2)OCO3)s1,16µM*,16µM*,7%
Cc1cc(C)cc(NC(=O)c2cccc(N3CCCS3(=O)=O)c2)c1,8%,-1%,/
CC(C)(C)c1ccc(/C=C/C(=O)Nc2ccc3c(c2)OCCO3)cc1,-24%,3%,/
Cc1cc(C)cc(-n2ccnc2SCC(=O)Nc2ccc(C)c(Cl)c2)c1,17%,-9%,/
COc1ccc(C2C(=O)N(C3CCCCCC3)CC(=O)N2Cc2ccccc2)cc1 (stereo not drawn),-15%,2%,/
Cc1ccc(NC(=O)Cn2nnc(C(=O)NCc3cccs3)c2N)cc1Cl,25µM*,-1%,/
N#Cc1c(N2CCOCC2)nc(-c2ccco2)c2c1CCCC2,10µM*,13µM*,5.6µM*
O=C(NCc1ccc2c(c1)OCO2)c1ccc2c(c1)N(Cc1cccc(Cl)c1)C(=O)c1ccccc1S2,13µM*,1%,11%
SMILES,Cruzain noTriton,Cruzain Triton,Papain counter
C/C(=N\NC(=S)NCCc1ccccc1)c1ccc(C)cc1,-12%,-8%,/
COc1ccc(C2CC(c3ccccc3)=NN2C(=O)COC(=O)c2ccc(Cl)nc2)cc1 (stereo not drawn),-28%,-5%,/
COC(=O)c1c(NC(=O)/C=C/C(=O)O)sc(Cc2ccccc2)c1C,13%,-10%,/
CCc1nc(NCC(C)C)c(C#N)c2c1COC(C)(C)C2,-14%,11%,/
CCCCSc1nc2c(cnn2-c2ccc(F)cc2)c(=O)[nH]1,-5%,-3%,/
Cc1nc(SCC(=O)NCCc2ccc(Cl)cc2)nc(C)c1C,-4%,6%,/
Cc1ccc(-n2c(SCC(=O)N/N=C/c3c(C)nn(-c4ccccc4)c3C)nc3ccccc3c2=O)cc1,-6%,-3%,/
O=c1c(-c2ccc(F)c(F)c2)nc2cncnc2n1Cc1ccc(F)cc1,-4%,-5%,/
O=C(Nc1ccccc1)c1ccc2nc(-c3ccco3)c(-c3ccco3)nc2c1,?,?,13µM*
Cc1ccc2[nH]c(=O)c(CN(CCCO)Cc3nnnn3Cc3ccco3)cc2c1,/,/,-1%
O=C(Nc1ccccc1)N1CCCC(c2nc(-c3cccs3)no2)C1 (stereo not drawn),1%,-6%,/
CCC(C(=O)NC1CCCCC1)n1c(SCc2ccc(F)cc2)nc2ccncc21 (stereo not drawn),0%,13µM*,-15%
CCOC(=O)C(NC(=O)N1CCCCC1)(c1ccccc1)C(F)(F)F (stereo not drawn),4%,-4%,/
COC(=O)C1(C)C=C2C(=C(c3ccccc3)C(=O)C2C)CN1 (stereo not drawn),-1%,-1%,/
O=C(C1=NN(c2ccccc2)C2C(=O)N(c3cccc(Cl)c3)C(=O)C12)c1ccccc1 (stereo not drawn),?,-7%,/
O=C(COC(=O)CNS(=O)(=O)c1ccc(F)c(F)c1F)Nc1ccc(OC(F)F)cc1,?,22µM*,-6%
COc1ccccc1Nc1nc(C)nc(N)c1S(=O)(=O)c1ccccc1,-12%,-3%,/
CC(C)CC(=O)OC1C(N2CCOCC2)c2c(ccc(/C=C/C(=O)N3CCOCC3)c2O)OC1(C)C (stereo not drawn),?,-24%,14µM*
CS(=O)(=O)N1CCC[C@@]2(CCN(c3ncccn3)C2)C1,0%,3%,/
O=C(CNC(=O)c1ccccc1)NCCc1nc2ccccc2[nH]1,-17%,-6%,/
Cc1cc(F)ccc1NC(=O)C1CCC(CNS(=O)(=O)c2ccc3c(c2)CCCC(=O)N3)CC1 (stereo not drawn),2%,1%,/
CCc1ccc(/C=N/NC(=O)c2cc(-c3ccccc3OC)nc3ccccc23)s1,-27%,-8%,/
CCc1ccc(C(=O)NC2=NC(c3cc(OC)ccc3OC)CC(=O)N2)cc1 (stereo not drawn),-9%,-3%,/
CCOC(=O)N1CCc2c(sc(NCc3cccc(F)c3)c2C(=O)Nc2ccc(OC)cc2OC)C1,?,-7%,/
CCOC(=O)c1sc(NC(=O)C(OC(C)=O)c2ccccc2)nc1C (stereo not drawn),-2%,-17%,/
SMILES,Cruzain noTriton,Cruzain Triton,Papain counter
CC(NC(=O)C12CC3CC(CC(C3)C1)C2)C(=O)N/N=C/C1=C(N2CCOCC2)C(=C\c2cccc([N+](=O)[O-])c2)/CC1 (stereo not drawn),-21%,-7%,/
CCc1ccc(OCCCn2c(CCNC(=O)C3CCCCC3)nc3ccccc32)cc1,/,/,16µM*
NC(=S)N/N=C/c1ccc(-c2cc(Cl)ccc2Cl)o1,0.63µM*,0.71µM*,4.5µM*
CCN(CC)COC(=S)S,3%,10%,/
CCOc1ccc(NC(=O)c2c(Nc3ccc(OC)cc3OC)sc(C(=O)c3ccc(Cl)cc3)c2N)cc1,?,0%,/
Cc1ccccc1Nc1c(-c2ccc(N3CCOCC3)cc2)nc2ccc(Br)cn12,-14%,-5%,/
CCc1c(C)sc(NC(=O)c2cc(-c3ccc(OC)c(OC)c3)on2)c1C#N,-8%,-4%,/
CCOC(=O)c1c(C)[nH]c(CCC(=O)NCc2ccccc2Cl)c1C,5%,0%,/
Cc1cccc(Cn2cc(/C=C(/C#N)C(=O)Nc3cccc(Cl)c3)c3ccccc32)c1,3.2µM*,-2%,13%
O=C(Nc1nnc(C2CC2)o1)c1ccc(S(=O)(=O)N2CCCc3ccccc32)cc1,23%,-5%,/
CCOC(=O)C1(C(C)C)Oc2ccccc2C(c2ccc(OC)cc2)=C1C(=O)OC (stereo not drawn),11%,-2%,/
COc1cccc(CNC(=O)CSc2nnc(C)c3c(C)n(-c4ccccc4)nc23)c1OC,12%,-5%,/
Cc1ccc(O/C=C2/Nn3c(nnc3-c3cc(-c4ccccc4)n[nH]3)S2)cc1,/,/,9%
Cc1csc(N/N=C/c2ccc(O)c([N+](=O)[O-])c2)n1,7.9µM*,7.1µM*,-47%
COc1nc(C#N)nc(N2CCCCC2)n1,/,/,2.2µM*
CN(C)C1C(=O)C(C(N)=O)C(=O)C2(O)C(=O)C3C(=O)c4c(O)ccc(Cl)c4C(O)C3CC12 (stereo not drawn),-2%,1%,/
COc1ccc2c(c1)C1=NN(/C(C)=C/C(C)=O)C(c3ccc(F)cc3)C1CC2 (stereo not drawn),-1%,-5%,/
Cc1ccc(NC(=O)/C=C/c2ccc3c(c2)OCO3)cc1S(=O)(=O)N1CCOCC1,20µM*,13µM*,-11%

# Bioassay records deposited in PubChem by National Center for Advancing Translational Sciences (NCATS).
